This is an account of results in ChEMBL document CHEMBL5308504, “Tm Shift (DSF) assay results for EUbOPEN Chemogenomics Library” (2023).

Several values for one entry are separate records, joined by “and”; a condition that tells them apart may be missing. Equal values may be shown once.

What all share (details): Compound concentration 20.0 uM, Protein concentration 2.0 uM, Result type QC Liability
In assay [1] the target is Tyrosine-protein kinase ABL1 (Homo sapiens) (UniProt P00519).
Assay [2] has as its target Cyclin-dependent kinase 2 (Homo sapiens) (UniProt P24941).
Assay [3] concerns the target Casein kinase I isoform delta (Homo sapiens) (UniProt P48730).
Assay [4] addresses Glycogen synthase kinase-3 beta (Homo sapiens) (UniProt P49841).
The target of assay [5] is Mitogen-activated protein kinase 1 (Homo sapiens) (UniProt P28482).
The target in assay [6] is T1, Aurora kinase A (Homo sapiens) (UniProt O14965).
T1 sequence (whole entry): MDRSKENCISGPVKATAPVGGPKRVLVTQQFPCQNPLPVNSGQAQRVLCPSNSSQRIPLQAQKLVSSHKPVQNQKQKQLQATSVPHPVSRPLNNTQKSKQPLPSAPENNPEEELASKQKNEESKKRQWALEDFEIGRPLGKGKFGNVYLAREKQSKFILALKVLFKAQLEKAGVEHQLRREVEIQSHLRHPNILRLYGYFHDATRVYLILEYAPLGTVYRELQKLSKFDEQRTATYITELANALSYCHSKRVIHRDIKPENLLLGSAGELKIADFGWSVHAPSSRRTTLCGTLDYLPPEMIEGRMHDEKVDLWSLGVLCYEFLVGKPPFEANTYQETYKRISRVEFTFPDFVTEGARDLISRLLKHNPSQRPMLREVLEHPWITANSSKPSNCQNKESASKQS

Tyrosine-protein kinase ABL1 (Homo sapiens), sequence (P00519 whole entry): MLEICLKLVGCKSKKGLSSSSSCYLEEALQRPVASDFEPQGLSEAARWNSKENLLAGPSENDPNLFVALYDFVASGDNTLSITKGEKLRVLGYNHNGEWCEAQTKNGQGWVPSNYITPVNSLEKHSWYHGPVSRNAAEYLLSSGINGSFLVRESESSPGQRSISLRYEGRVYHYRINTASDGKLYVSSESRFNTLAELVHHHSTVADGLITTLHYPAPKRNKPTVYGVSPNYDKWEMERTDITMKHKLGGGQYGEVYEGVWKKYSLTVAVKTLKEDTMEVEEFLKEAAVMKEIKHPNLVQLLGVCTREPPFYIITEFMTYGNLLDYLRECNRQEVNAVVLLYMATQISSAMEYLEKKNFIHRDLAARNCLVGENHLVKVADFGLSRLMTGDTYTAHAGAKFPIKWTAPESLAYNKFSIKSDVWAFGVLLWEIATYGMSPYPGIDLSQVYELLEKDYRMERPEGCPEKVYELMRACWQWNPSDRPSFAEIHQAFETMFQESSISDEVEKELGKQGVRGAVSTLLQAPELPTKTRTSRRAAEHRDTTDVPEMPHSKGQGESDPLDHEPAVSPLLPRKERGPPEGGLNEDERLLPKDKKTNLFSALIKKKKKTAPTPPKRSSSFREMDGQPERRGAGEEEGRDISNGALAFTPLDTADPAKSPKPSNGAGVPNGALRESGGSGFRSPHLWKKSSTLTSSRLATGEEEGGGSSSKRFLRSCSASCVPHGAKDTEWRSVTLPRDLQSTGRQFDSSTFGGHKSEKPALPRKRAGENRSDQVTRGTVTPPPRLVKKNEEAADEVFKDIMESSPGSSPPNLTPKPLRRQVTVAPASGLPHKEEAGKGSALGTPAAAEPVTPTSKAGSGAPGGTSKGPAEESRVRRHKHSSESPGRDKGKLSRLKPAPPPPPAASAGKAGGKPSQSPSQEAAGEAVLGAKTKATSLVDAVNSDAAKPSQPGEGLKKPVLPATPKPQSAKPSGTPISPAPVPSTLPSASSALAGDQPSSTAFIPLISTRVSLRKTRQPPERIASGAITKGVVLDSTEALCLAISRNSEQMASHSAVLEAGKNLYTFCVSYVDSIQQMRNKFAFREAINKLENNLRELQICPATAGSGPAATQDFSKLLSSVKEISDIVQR
Casein kinase I isoform delta (Homo sapiens), sequence (P48730 whole entry, looked up, canonical isoform): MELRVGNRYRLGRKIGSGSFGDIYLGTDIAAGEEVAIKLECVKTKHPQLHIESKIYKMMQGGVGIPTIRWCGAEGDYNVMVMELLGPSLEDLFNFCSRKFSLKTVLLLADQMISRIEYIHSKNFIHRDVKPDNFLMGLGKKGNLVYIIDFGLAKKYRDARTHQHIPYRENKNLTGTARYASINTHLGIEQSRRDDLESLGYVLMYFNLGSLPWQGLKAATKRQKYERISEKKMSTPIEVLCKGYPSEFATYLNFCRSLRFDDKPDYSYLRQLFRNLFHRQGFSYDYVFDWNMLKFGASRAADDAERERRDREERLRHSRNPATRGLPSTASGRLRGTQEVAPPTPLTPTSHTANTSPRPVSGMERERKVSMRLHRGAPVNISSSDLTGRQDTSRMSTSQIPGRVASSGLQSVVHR
Glycogen synthase kinase-3 beta (Homo sapiens), sequence (P49841 whole entry, looked up): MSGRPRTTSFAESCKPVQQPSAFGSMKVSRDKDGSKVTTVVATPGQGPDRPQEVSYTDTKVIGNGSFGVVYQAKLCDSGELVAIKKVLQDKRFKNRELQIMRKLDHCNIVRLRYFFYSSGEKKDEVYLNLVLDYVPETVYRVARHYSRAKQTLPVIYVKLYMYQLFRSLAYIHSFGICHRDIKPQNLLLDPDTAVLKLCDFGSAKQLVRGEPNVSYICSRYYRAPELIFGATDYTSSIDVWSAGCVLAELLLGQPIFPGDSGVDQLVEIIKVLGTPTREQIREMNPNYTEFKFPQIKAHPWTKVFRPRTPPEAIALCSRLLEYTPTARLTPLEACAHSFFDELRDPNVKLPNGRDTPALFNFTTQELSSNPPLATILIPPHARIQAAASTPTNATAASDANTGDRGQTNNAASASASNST
Mitogen-activated protein kinase 1 (Homo sapiens), sequence (P28482 whole entry): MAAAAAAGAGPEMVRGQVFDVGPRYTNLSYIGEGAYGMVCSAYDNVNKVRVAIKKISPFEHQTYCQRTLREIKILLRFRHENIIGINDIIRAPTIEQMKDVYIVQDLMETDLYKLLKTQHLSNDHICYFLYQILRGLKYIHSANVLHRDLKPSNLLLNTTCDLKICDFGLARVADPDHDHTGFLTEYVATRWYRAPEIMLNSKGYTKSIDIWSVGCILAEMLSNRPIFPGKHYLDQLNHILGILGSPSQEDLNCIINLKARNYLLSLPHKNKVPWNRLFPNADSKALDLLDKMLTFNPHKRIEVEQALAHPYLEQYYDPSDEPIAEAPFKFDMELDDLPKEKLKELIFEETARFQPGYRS

Consider `COc1cc(C(N)=O)ccc1Nc1ncc2c(n1)N(CCC(C)C)[C@H](C)C(=O)N2C`, for which the ΔTm in assay [1] is 1.42 °C; in assay [2], -0.37 °C; in assay [3], 0.51 °C; in assay [4] it was 0.01 °C; in assay [5], -6.61 °C; in assay [6], -0.69 °C.
Turning to `CCc1ccccc1C(=O)Nc1n[nH]c2c(C)c(F)c(C3C(C#N)=C(C)N(C)C(C)=C3C#N)cc12`, the shift in melting temperature (ΔTm) in assay [1] worked out at 0.41 °C; in assay [2], 1.35 °C; in assay [3], 0.67 °C; in assay [4], 8.17 °C; in assay [5], 0.38 °C; in assay [6], 5.56 °C.
In the case of `COc1cc(-c2cc3ncccc3c(OC[C@H]3CNC(=O)C3)n2)cc(OC)c1OC1CCOCC1`, the shift in melting temperature (ΔTm) in assay [1] is 1.45 °C; in assay [2] it was -0.03 °C; in assay [3] it was 2.63 °C; in assay [4], -0.87 °C; in assay [5], 0.16 °C; in assay [6] it was 5.56 °C.
As to `Cc1csc(S(=O)(=O)N(CC(C)C)c2cc3c(cc2OCc2ccc(C(=O)O)cc2)CCC3)n1`, the ΔTm in assay [1] is 0.11 °C; in assay [2], -0.15 °C; in assay [3], -0.34 °C; in assay [4], 0 °C; in assay [5], -0.27 °C; in assay [6], -0.4 °C.
Regarding `C[C@@H]1C[C@H](C)CN(c2ncc(Cl)c(Nc3ccc4c(c3)cc(OC(C)(C)C(=O)O)c(=O)n4C)n2)C1`, the ΔTm in assay [1] is -0.58 °C; in assay [2], 0.18 °C; in assay [3], -0.08 °C; in assay [4], -1.47 °C; in assay [5] it was 0.14 °C; in assay [6], 0.18 °C.
For the molecule `Cc1cc(OC2CCS(=O)(=O)CC2)cc(C)c1-c1cccc(COc2ccc(C(=O)O)c(F)c2)c1`, the ΔTm is 0.14 °C in assay [1]; -1.08 °C in assay [2]; 0.23 °C in assay [3]; -0.54 °C in assay [4]; 0.7 °C in assay [5]; -1.19 °C in assay [6].
For `CC(C)N1CCN(Cc2cnc(-c3cc(-c4cccc5[nH]ccc45)cc4[nH]ncc34)o2)CC1`, the ΔTm came out at 2.44 °C in assay [1]; 0.6 °C in assay [2]; 1.32 °C in assay [3]; 3.63 °C in assay [4]; 0.24 °C in assay [5]; 4.96 °C in assay [6].
In the case of `O=C(O)Cc1ccc(CCNS(=O)(=O)c2ccc(Cl)cc2)cc1`, the ΔTm is 0.25 °C in assay [1]; 0.43 °C in assay [2]; 0.01 °C in assay [3]; 0.95 °C in assay [4]; -0.52 °C in assay [5]; -0.24 °C in assay [6].
Turning to `Cc1ccc(NS(=O)(=O)c2ccc3c(c2)C2C=CCC2C(c2ccc(C(=O)O)cc2)N3)cc1C` (stereo not given), the ΔTm in assay [1] was -0.61 °C; in assay [2] it was 1.5 °C; in assay [3], 0.36 °C; in assay [4], -1.27 °C; in assay [5], -3.84 °C; in assay [6] it was -2.29 °C.
Turning to `CCCCCCC(Sc1nc(Cl)cc(NCc2ccc(-c3ccccc3)cc2)n1)C(=O)O` (stereo not given), the ΔTm is -0.03 °C in assay [1]; -0.83 °C in assay [2]; 0 °C in assay [3]; 0 °C in assay [4]; 0 °C in assay [5]; -1.22 °C in assay [6].
On to `CC(=O)c1c(C)c2cnc(Nc3ccc(N4CCN(CCOCCOCCOCCNC(=O)COc5cccc6c5C(=O)N(C5CCC(=O)NC5=O)C6=O)CC4)cn3)nc2n(C2CCCC2)c1=O` (stereo not given), for which the ΔTm in assay [1] was -0.65 °C; in assay [2] it was -0.26 °C; in assay [3], 1.49 °C; in assay [4], 1.18 °C; in assay [5], -1.16 °C; in assay [6], 0.61 °C.
In the case of `O=C(Nc1ccc(Cl)c(-c2ccccn2)c1)c1cccc(COc2ccc(Br)cc2CNCCO)c1`, the ΔTm in assay [1] is 0.35 °C; in assay [2] it was -0.21 °C; in assay [3] it was 0.55 °C; in assay [4], -0.89 °C; in assay [5], -0.69 °C; in assay [6] it was -0.51 °C.
Turning to `C[S+](C)[O-]`, the ΔTm in assay [1] was 0 °C (2×) and 0.21 °C; in assay [2], 0 °C (2×) and 0.78 °C; in assay [3], 0 °C (2×) and 0.01 °C; in assay [4], 0 °C (2×) and -0.51 °C; in assay [5], 0 °C (2×) and 0.53 °C; in assay [6], 0 °C (2×) and 0.05 °C.
Regarding `N=C(N)NCCC[C@@H](NC(=O)C(c1ccccc1)c1ccccc1)C(=O)NCc1ccc(CNC(N)=O)cc1`, the ΔTm in assay [1] was 0.37 °C; in assay [2] it was 0.62 °C; in assay [3], 0.21 °C; in assay [4], -0.25 °C; in assay [5] it was 0.26 °C; in assay [6], 0.1 °C.
Regarding `COc1cc(Cl)c(C(=O)N[C@@H](CN[C@H]2CC[C@@H](N)CC2)Cc2ccc(C#N)cc2)cc1-c1ccc(CN[C@H](C)c2ccc(C)cc2)o1`, the ΔTm in assay [1] is 0.33 °C; in assay [2], 0.42 °C; in assay [3], -0.07 °C; in assay [4], -0.81 °C; in assay [5], 0.33 °C; in assay [6], 0.07 °C.
Consider `O=C(NC[C@@H]1[C@H]2CN(C(=O)OCc3cc(C(F)(F)F)cc(C(F)(F)F)c3)C[C@@H]12)c1ccc2[nH]nnc2c1`, for which the ΔTm is -2.53 °C in assay [1]; -9.8 °C in assay [2]; 0.69 °C in assay [3]; -10.5 °C in assay [4]; -10.3 °C in assay [5]; 0.61 °C in assay [6].
On to `C=CC(=O)Nc1cccc(C(=O)Nc2ccc(Nc3cc(-c4c(-c5ccc(F)cc5)nc(SC)n4C)ccn3)cc2)c1`, for which the ΔTm in assay [1] is 2.33 °C; in assay [2], -0.01 °C; in assay [3], 3.17 °C; in assay [4], -0.32 °C; in assay [5], 0.35 °C; in assay [6], 1.08 °C.
Consider `COc1cc(-c2cncc(-c3ccc(N4CCN(C(C)C)CC4)cc3)c2C)cc(F)c1C(N)=O`, for which the ΔTm in assay [1] was 1.79 °C; in assay [2], 0.61 °C; in assay [3], 0.92 °C; in assay [4] it was 1.06 °C; in assay [5], 0.21 °C; in assay [6], -0.31 °C.
Consider `CN1CCC(F)(Cn2cnc(-c3ccc(F)cn3)c2-c2ccnc3[nH]ccc23)CC1`, for which the ΔTm in assay [1] is 0.05 °C; in assay [2], 0.48 °C; in assay [3], 8.14 °C; in assay [4], -0.54 °C; in assay [5], 0.37 °C; in assay [6], -0.98 °C.
With `CCC(C(=O)Nc1ccc(-c2cc3ccccc3s2)c(C(N)=O)c1)c1nccs1` (stereo not given), the ΔTm in assay [1] was determined as 0.88 °C; in assay [2], 0.25 °C; in assay [3], 0.47 °C; in assay [4], 0.69 °C; in assay [5], 0.41 °C; in assay [6], 0.34 °C.
As to `O=C(CNC(=O)c1ccc(-c2ccccc2)cc1)NC1CCCc2ccccc21` (stereo not given), the ΔTm is 0.75 °C in assay [1]; -0.06 °C in assay [2]; -1.78 °C in assay [3]; -2.76 °C in assay [4]; 0.17 °C in assay [5]; -1.46 °C in assay [6].
With `COc1cccc(-c2c(C)c(Cc3c(F)cccc3C(F)(F)F)c3n(c2=O)[C@@H]([C@@H](N)c2ccccc2)CS3)c1F`, the ΔTm is -0.84 °C in assay [1]; -0.89 °C in assay [2]; -2.7 °C in assay [3]; -0.72 °C in assay [4]; -2.02 °C in assay [5]; -0.62 °C in assay [6].
Regarding `CC(C)(C[C@H]1CN(S(=O)(=O)c2cccc(C(F)(F)F)c2)c2cc(-c3cc(F)cc(OC(F)F)c3)ccc2O1)C(=O)O`, the ΔTm in assay [1] was -1.5 °C; in assay [2] it was -2.02 °C; in assay [3], -2.71 °C; in assay [4], -2.26 °C; in assay [5] it was -6.9 °C; in assay [6], -3.89 °C.
Consider `O=C(O)c1cc(F)c2nc(N3[C@@H]4CC[C@H]3C[C@@H](OCc3c(-c5ccccc5OC(F)(F)F)noc3C3CC3)C4)sc2c1`, for which the ΔTm in assay [1] is 0.23 °C; in assay [2] it was 0.38 °C; in assay [3], 0.11 °C; in assay [4], -5.45 °C; in assay [5] it was -0.82 °C; in assay [6] it was -8.04 °C.
Consider `O=C(Nc1cccc(C(F)(F)F)c1)c1cccc(-n2cc(-c3ccco3)nn2)c1`, for which the ΔTm was 0.46 °C in assay [1]; 0.62 °C in assay [2]; -5.13 °C in assay [3]; -7.24 °C in assay [4]; -10.6 °C in assay [5]; -2.64 °C in assay [6].

In general, ΔTm refers to the change in melting temperature against a reference sample.
